Compounds with a hit are over-represented: about 18% of the library has one in this group of screens.
IL-1B inflam inh: qHTS for Inhibitors of Inflammasome Signaling: IL-1-beta AlphaLISA Primary Screen; THP-1 LPS/ATP IL-1B secretion, AlphaLISA, 16 h; stronger effect = lower value; activity change, % at 57.5 µM; 360,000 compounds, 4.7% hits; in the data active = activity change below about -50%; inconclusive = mostly about -30% to -49%
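Secreted IL-1B measured by AlphaLISA bead assay after 16 h compound exposure of THP-1 cells; compounds (final up to 57.5 uM) added 1 h before LPS (250 ng/mL) and ATP (1.25 mM) stimulation; lower signal means less secretion.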
CtBP-E1A inh: qHTS Assay for Inhibitors of the CtBP/E1A Interaction; AID 651724, 2012; CtBP / adenovirus E1A interaction (AlphaScreen); AlphaScreen GST-E1A/His-CtBP binding, 1536-well; stronger effect = lower value; activity change, % (concentration not given with the values); 340,000 compounds, 0.49% hits; in the data active = activity change below about -65%; inconclusive = mostly about -30% to -63%
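Protein mix (5X: 125 nM each GST-E1A, His-CtBP) was incubated with pinned compound 2 h at 37 deg C in dark, in 50 mM Tris pH 8.0 buffer with 300 mM NaCl. Glutathione donor and nickel acceptor beads followed; AlphaScreen signal read after 1 h.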
TDP1 cell CPT: qHTS for Inhibitors of human tyrosyl-DNA phosphodiesterase 1 (TDP1): qHTS in cells in presence of CPT. Potency, µM (top dose mostly 46.2 µM), without a hit: top-dose activity change, negative = growth inhibition, hits mostly inhibitors. chicken DT40 Tdp1-/-;hTDP1 cells + 20 nM CPT, ATP luminescence, 48 h. 420,000 compounds, 12% hits. AID 686979, 2013; note: potency is the fitted concentration of half-maximal effect; nearly all actives have a fitted effect of over 55% in size
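Cell growth measured by CellTiter-Glo luminescence after a minimum 48 h, 37 C compound exposure with 20 nM CPT in Tdp1-knockout DT40 cells stably expressing hTDP1, seeded 400/well; qHTS titration format.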
TDP1 block: qHTS Assay for Inhibitors of Tyrosyl-DNA Phosphodiesterase (TDP1); 350,000 compounds, 0.28% hits; Potency, µM (doses to about 130 µM), inactives show top-dose activity change, negative = inhibition, hits mostly inhibitors; recombinant TDP1, AlphaScreen DNA substrate cleavage; note: potency is the fitted concentration of half-maximal effect; nearly all actives have a fitted effect of over 40% in size
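AlphaScreen read-out: signal falls as enzyme removes the 3' tyrosine-FITC from a 5'-biotinylated DNA oligo (15 nM, 5 min, RT). Enzyme was E. coli-made recombinant Tdp1 at 1 nM, exposed to compound for 15 min beforehand; beads 10 ug/ml, 10 min.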
TDP1 cell noCPT: qHTS for Inhibitors of human tyrosyl-DNA phosphodiesterase 1 (TDP1): qHTS in cells in absence of CPT | 420,000 compounds, 15% hits | AID 686978, 2013 | DT40 Tdp1-/- hTDP1 cells, no CPT, ATP luminescence, 48 h | Potency, µM (series often up to 46.2 µM), for inactives: at the top dose activity change, negative = growth inhibition, most hits filed as inhibitors; note: potency is the fitted concentration of half-maximal effect; nearly all actives have a fitted effect of over 55% in size
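Camptothecin absent (DMSO only). Human TDP1-complemented DT40 knockout cells, 400 cells/well, 37 °C for minimum 48 hr; ATP measured via CellTiter-Glo, 30 min dark incubation, luminescence.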
Six1-Eya2 inh: qHTS Assay for Inhibitors of the Six1/Eya2 Interaction | activity change, % (test concentration not listed) | Homeobox protein SIX1 (Homo sapiens) + Protein phosphatase EYA2 (Homo sapiens), … | AlphaScreen GST-Six1/His-Eya2 binding, biochemical; stronger effect = lower value | 360,000 compounds, 0.56% hits | AID 651725, 2012; in the data active = activity change below about -65%; inconclusive = mostly about -30% to -63%
Target sequence (O00167 whole entry, looked up): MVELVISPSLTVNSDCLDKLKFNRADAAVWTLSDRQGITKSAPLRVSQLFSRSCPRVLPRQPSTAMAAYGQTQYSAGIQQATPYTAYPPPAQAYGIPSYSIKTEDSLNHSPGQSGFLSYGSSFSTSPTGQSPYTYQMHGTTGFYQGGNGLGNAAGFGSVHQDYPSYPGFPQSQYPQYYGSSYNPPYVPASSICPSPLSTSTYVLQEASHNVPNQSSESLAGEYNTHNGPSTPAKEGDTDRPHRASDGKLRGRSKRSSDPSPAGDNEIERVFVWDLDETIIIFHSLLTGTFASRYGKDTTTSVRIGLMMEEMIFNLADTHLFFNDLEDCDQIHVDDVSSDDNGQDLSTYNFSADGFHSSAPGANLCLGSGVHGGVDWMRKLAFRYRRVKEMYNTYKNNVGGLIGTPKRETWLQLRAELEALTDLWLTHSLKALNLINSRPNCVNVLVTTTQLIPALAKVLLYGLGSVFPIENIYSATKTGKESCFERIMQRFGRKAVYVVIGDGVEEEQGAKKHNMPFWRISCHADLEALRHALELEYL
Target sequence (Q15475 whole entry, looked up): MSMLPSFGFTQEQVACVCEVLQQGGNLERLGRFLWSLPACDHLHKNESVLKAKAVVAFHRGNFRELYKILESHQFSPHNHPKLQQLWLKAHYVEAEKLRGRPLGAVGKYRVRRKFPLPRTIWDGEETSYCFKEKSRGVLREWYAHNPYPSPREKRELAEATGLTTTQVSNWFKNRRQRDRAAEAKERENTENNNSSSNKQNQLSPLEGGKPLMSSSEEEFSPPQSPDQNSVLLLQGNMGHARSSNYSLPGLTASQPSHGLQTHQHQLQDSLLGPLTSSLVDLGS
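Homogeneous AlphaScreen proximity assay pairing GST-Six1 with His-tagged Eya2 (added as 5X mix: 250 nM and 500 nM) in 50 mM Tris pH 8.0, 300 mM NaCl, 1 mM TCEP. Glutathione donor and nickel acceptor beads; 1 h, 37 °C, dark.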
Active calls of the source: *; ? = inconclusive; / = no result given; ! = a repeat was not active; [ ] = remark or other dose. Unless noted, calls come from the whole dose curve; as a rule, active = well fitted curve in the direction sought with a large enough effect; inconclusive = small, poorly fitted or top-dose-only effect, or another doubt; inactive = no such curve, though single readings can be large; an effect the other way counts as inactive or inconclusive. % is set by controls: 0 for no effect and ±100 for the full control effect.

SMILES | IL-1B inflam inh | CtBP-E1A inh | TDP1 cell CPT | TDP1 block | TDP1 cell noCPT | Six1-Eya2 inh
CN1CCN(C(=O)C2=C[C@H](c3coc4ccccc4c3=O)C[C@H](OCCCCO)O2)CC1 | 0 | -17 | 5% | 1% | -4% | 2
CCSc1nc2c([nH]c3ccccc32)c(=O)n1-c1ccc(F)cc1 | / | / | 21µM* | 3% | ? | /
O=C(NC(=S)N1CCc2ccccc21)c1ccccc1Br | 15 | -6 | 18µM* | 0% | 21µM* | -6
COc1cc(CC2COC(=O)C2(O)Cc2ccc(O)c(OC)c2)ccc1O (stereo not given) | 40 | 6 | 12µM* | / | 9.2µM* | 1
Cn1c(=O)c2[nH]c(COc3ccc(C(C)(C)C)cc3)nc2n(C)c1=O | 38 | -6 | 8.2µM* | 0% | 4.6µM* | 0
COc1ccc(-c2onc(C)c2C)cc1S(=O)(=O)NCC1CCN(Cc2ccccc2F)CC1 | / | / | ? | 5% | ? | /
O=C(c1cccs1)N1CCCc2cc(NS(=O)(=O)c3ccc(F)cc3F)ccc21 | / | / | 21µM* | 4% | 9.2µM* | /
COc1ccccc1N1CCN(CC(O)COc2ccc3c(C)cc(=O)oc3c2)CC1 (stereo not given) | 4 | -7 | -27% | 2% | -16% | -7
CC(=O)Nc1ccc(NC(=O)/C(=C/c2ccco2)NC(=O)c2ccccc2)cc1 | 0 | 4 | 6% | -3% | 6% | 13
Oc1ccccc1C=NNC(=S)NN=Cc1ccccc1O | 87 | -95* | 5.2µM* | / | 4.6µM* | -81*
COc1cccc(-c2cnc3c(NC(C)=O)cc(-c4cc(OC)c(OC)c(OC)c4)cn23)c1 | 0 | -14 | ? | / | ? | -13
CN1C2Cc3c(n(C)c4ccccc34)C1CC=C2CO (stereo not given) | 38 | 5 | -1% | 0% | 3% | -1
O=C(NC1CC1)c1ccc(Cn2c(SCc3cccc(F)c3)nc3cccnc32)cc1 | / | / | ? | 5% | 8.2µM* | /
CCc1cccc(CC)c1NC(=O)C1CCC(CNS(=O)(=O)c2cccc3nsnc23)CC1 (stereo not given) | / | / | -15% | 1% | ? | /
O=C(Nc1cnn(Cc2ccc(F)cc2)c1)c1cnn2c(C(F)F)cc(-c3ccccc3)nc12 | 6 | -7 | -29% | 4% | ? | 37
CCC(CC)c1nnc(NC(=O)CC(C)c2ccccc2)s1 (stereo not given) | 42 | 1 | 3% | / | -27% | 0
C=CCC1(CC=C)CCCN1C(=O)c1cc(COc2ccc(F)c(F)c2)on1 | -8 | 48 | 18µM* | / | ? | 38
Cc1cccc(C(=O)N(c2ccccn2)C(C)c2ccco2)c1 (stereo not given) | 11 | -1 | ? | 2% | ? | -8
COc1cccc(C2c3c(-c4ccccc4)n[nH]c3C(=O)N2c2ccc(C(=O)O)cc2)c1 (stereo not given) | 13 | -5 | -5% | 4% | 8% | 2
COc1ccc(CNC(=O)C2(CC3CC(c4ccccc4)=NO3)CCN(C(=O)OC(C)(C)C)CC2)cc1 (stereo not given) | -10 | 1 | ? | / | ? | -7
CC(C)C[C@H](NC(=O)[C@H]1O[C@@H]1C(=O)O)C(=O)NCCCCN=C(N)N | / | / | / | 11% | / | /
COc1cccc(OCc2nc3ccccc3n2Cc2ccccc2C)c1 | / | / | 21µM* | 0% | 12µM* | /
C=C(C)C(=O)Nc1cccc(C2=NOC3(C2)C[C@@H](C(N)=O)N(C(=O)c2ccc(OC)cc2)C3)c1 (stereo not given in full) | 0 | / | -6% | 11µM* | -7% | -22
Nc1nc(-c2ccc3ccccc3c2)cs1 | -67* | -4 | 7% | 0% | -29% | -7
Nc1c(Br)c(=O)[nH]c(=O)n1-c1ccc(F)cc1 | 2 | 3 | -99% | / | 23µM* | -4
SMILES | IL-1B inflam inh | CtBP-E1A inh | TDP1 cell CPT | TDP1 block | TDP1 cell noCPT | Six1-Eya2 inh
CC(C)CC(=O)N1CCN(Cc2ccc(C(F)(F)F)cc2)CC1 | -6 | / | ? | 4% | ? | -2
CCOC(=O)c1ccc(-c2c(C(=O)OCC)oc3cc(O)c(CC)cc3c2=O)o1 | 0 | 0 | 15µM* | 8% | 12µM* | -4
CCCCc1nnc(NC(=O)CCc2ccccc2)s1 | -6 | -9 | -18% | / | 8% | 13
CC(C)c1ccc(OC(=O)c2ccc3c(=O)n4c(nc3c2)CCC4)cc1 | -2 | 5 | ? | / | ? | -5
CCOc1ccc(NS(=O)(=O)c2ccc3c4c(cccc24)C(=O)N3)cc1 | / | / | 16µM* | / | ? | /
COc1cccc(C(=O)N2N=C(c3cccc(OC)c3)CC2(O)C(F)(F)F)c1 (stereo not given) | -2 | 10 | ? | 8% | ? | 4
COc1ccc(NC(=O)c2ccc(Cl)cc2)c[n+]1[O-] | 7 | 4 | -11% | / | -17% | -8
Cc1cccc(C)c1NC(=O)c1cccc2c1C(=O)N(C1CCCCC1)C2 | -62* | 0 | 7.3µM* | 2% | 16µM* | -6
COc1ccc(CN2CCN(c3ncnc4sc5c(c34)CC(C)CC5)CC2)cc1F (stereo not given) | / | / | 15µM* | / | 6.5µM* | /
CCN(Cc1ccccc1)S(=O)(=O)c1ccc2[nH]c3c(c2c1)CCCCC3 | / | / | / | 6% | / | /
Cc1cc(C)cc(NC2=C(N)C(=O)c3ccccc3C2=O)c1 | -7 | ? | ? | / | 14% | -70*
O=C(OC(C(=O)Nc1ccc(Cl)cc1C(F)(F)F)c1ccccc1)c1c(Cl)cccc1Cl (stereo not given) | 0 | 8 | ? | -1% | 13µM* | 12
CCCn1c2ccccc2c2cnn(CC(=O)NC(CCSC)C(=O)OC)c(=O)c21 (stereo not given) | / | / | ? | -1% | ? | /
O=c1cc(-c2ccc(O)c(O)c2)oc2c1ccc1ccccc12 | 0 | ? | 16µM* | -4% | 26µM* | ?
COc1ccccc1CNC(=O)c1cnc2sc(N3CCCCCC3)nn2c1=O | / | / | 16µM* | 8% | 21µM* | /
CNS(=O)(=O)c1ccc2c3c(cccc13)C(=O)N2C | -84* | -2 | -21% | / | -11% | -2
COc1ccc(NC(=O)CSc2nc3c(c(=O)n2-c2ccc(F)cc2)SCC3)c(OC)c1 | -18 | 0 | -19% | 5% | -23% | -24
Cc1ccc(C)c(SCC(=O)OC/C(O)=C(\C#N)c2nc3ccccc3[nH]2)c1 | -97* | -5 | ? | 10% | ? | -5
